What all share (test): log2 fold change, soluble protein after heating vs DMSO (PISA); higher = thermal stabilisation; K562 lysate, 10 uM; active = over 0.2 and 3.5 SD of the protein, either way, in both replicates (recomputed)
Compound in test [1]: NCC(=O)Nc1ccc(-n2nc(C(F)(F)F)cc2-c2ccc3c(ccc4ccccc43)c2)cc1
Summed up:
(§1)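 Values give the log-two fold change in thermal stability against solvent controls, from duplicates. Crude K562 extract at 1 mg/mL protein, made by dounce homogenisation in PBS pH 7.4 with 1 mM MgCl2, was treated with 10 μM compound for 30 min. After 3 min heating across 48°C-58°C, aliquots were pooled, adjusted to 0.5% NP-40 at 4°C and centrifuged at 21,000xg for 90 min. The supernatant was measured by TMTpro 16plex LC-MS/MS with channel sums equalised.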

Compound in a further test: O=C(CCCCCCC(=O)Nc1ccccc1)NO [vorinostat]
Summed up:
as §1

Compound in a further test: O=C(O)c1ccc2c(c1)nc(Nc1cccc(Cl)c1)c1ccncc12 [silmitasertib]
Summed up:
as §1

Compound in test [2]: O=C1NC(=O)C(c2cnc3ccccn23)=C1c1cn2c3c(cc(F)cc13)CN(C(=O)N1CCCCC1)CC2
Summed up: as §1

Compound in another test: c1cn2cc(-c3ccc4cn[nH]c4c3)nc(Nc3ccc(N4CCOCC4)cc3)c2n1 [entospletinib]
Summed up:
as §1

About 8,800 targets were measured; listed, in parts, are those with a hit and a random draw of the rest. About 0.5% of all pairs of compound and target were hits. Unmarked numbers belong to inactive results.

UniProt Q96F86, sequence (Q96F86 whole entry, looked up): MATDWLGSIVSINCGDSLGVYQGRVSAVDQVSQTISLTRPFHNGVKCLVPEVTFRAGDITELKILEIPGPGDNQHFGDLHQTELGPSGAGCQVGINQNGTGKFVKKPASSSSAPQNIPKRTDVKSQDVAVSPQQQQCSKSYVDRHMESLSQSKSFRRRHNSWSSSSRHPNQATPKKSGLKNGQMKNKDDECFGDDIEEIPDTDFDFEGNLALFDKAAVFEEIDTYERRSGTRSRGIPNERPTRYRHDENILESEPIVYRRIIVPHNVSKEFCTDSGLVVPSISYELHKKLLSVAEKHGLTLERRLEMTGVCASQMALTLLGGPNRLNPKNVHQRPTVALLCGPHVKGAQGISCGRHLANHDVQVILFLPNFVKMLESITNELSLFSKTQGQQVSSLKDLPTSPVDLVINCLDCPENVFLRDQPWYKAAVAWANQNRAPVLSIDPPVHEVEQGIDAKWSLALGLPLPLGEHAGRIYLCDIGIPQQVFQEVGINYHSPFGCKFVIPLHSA
UniProt O14772, sequence (O14772 whole entry, looked up): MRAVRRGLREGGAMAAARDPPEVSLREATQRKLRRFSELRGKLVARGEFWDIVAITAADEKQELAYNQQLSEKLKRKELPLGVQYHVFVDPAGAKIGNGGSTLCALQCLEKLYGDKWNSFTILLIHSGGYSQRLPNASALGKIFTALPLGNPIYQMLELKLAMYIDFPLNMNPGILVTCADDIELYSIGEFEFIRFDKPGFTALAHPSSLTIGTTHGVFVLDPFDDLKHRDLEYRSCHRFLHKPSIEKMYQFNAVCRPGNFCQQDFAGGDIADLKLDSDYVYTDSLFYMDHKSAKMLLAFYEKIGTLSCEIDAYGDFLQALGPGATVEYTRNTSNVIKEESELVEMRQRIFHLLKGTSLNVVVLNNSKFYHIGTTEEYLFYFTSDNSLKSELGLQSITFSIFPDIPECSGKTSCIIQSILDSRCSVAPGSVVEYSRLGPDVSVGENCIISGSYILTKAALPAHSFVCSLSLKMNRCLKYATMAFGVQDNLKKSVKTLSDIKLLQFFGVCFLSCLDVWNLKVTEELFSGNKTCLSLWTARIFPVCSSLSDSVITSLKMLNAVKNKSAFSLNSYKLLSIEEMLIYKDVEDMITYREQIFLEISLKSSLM

For the target FPGT (UniProt O14772), the log2 fold change in test [1] was -0.014; with vorinostat it was -0.574 (active); in the test with silmitasertib, 0.008; in test [2], -0.015; in the test with entospletinib it was -0.062.
In the case of EED, A0A5F9ZI63, the log2 fold change in test [1] was -0.022; in the test with vorinostat, -0.227 (active); with silmitasertib, 0.043; in test [2], -0.018; in the test with entospletinib, 0.009.
Regarding EDC3 (UniProt Q96F86), the log2 fold change was 0.02 in test [1]; -0.277 (active) with vorinostat; 0 with silmitasertib; -0.026 in test [2]; 0.013 with entospletinib.

Source of the values: the supplement of paper PMC10849652.
